Screening results from PubChem.
Sampled rows, rich in hits. Any-hit rate of the full collection: about 3.2%.
CRFBP-R2 agonist: CRF-BP/CRF-R2 complex agonism; HEK293 CRF-R2/CRF-BP, calcium dye fluorescence (FLIPR); percent of saturating CRF peptide response; activation, % at 13.2 µM; actives 0.46% (n = 350,000);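 active = activation of at least 50%, plus an integration ratio under a set limit after plate pattern correction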;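 also: plate controls were neutral control wells without compound for no effect and CRF at EC100 for full effect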
aDG glyco act: increases alpha dystroglycan glycosylation. Pro5-aDG cells, alpha-DG glycosylation AlphaScreen (IIH6); 0% Pro5, 100% B10-LARGE cell signal. actives 0.22% (n = 360,000). activation, % at 10 µM. AID 624168;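 active = activation of at least 8% versus controls, or a plate z-score of at least 8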;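 also: Pro5 are CHO cells carrying HIG-tagged alpha-DG that lacks glycosylation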
CRFR2-BP antag: CRF-BP/CRF-R2 complex antagonism; inhibition, % at 11.8 µM; AID 588475; actives 0.59% (n = 350,000); HEK293 CRF-R2/CRF-BP, CRF-induced calcium fluorescence;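 active = inhibition of the ligand-induced calcium signal above about 50% at the single tested concentration, limit read from the data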
FAS-TE inh: FAS thioesterase (human) inhibition; recombinant FAS-TE, OMFH fluorogenic substrate, fluorescence endpoint; actives 0.67% (n = 360,000); inhibition, % at 15 µM; P49327;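 active = compounds whose normalised, plate-corrected inhibition of enzyme fluorescence in the single-dose primary screen is 50% or more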;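 also: 0% = DMSO with enzyme and 100% = substrate without enzyme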
Cardio protect: modulators protecting cardiomyocytes from myocardial damage. protection from H2O2 cell death, % at 20 µM. H9c2 cardiomyocytes, H2O2 injury protection, ATPLite, 2 h. AID 588492. actives 0.63% (n = 360,000);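 active = compounds giving at least 50% protection of heart cells from peroxide-induced death in the single-dose screen, raw or plate-pattern-corrected value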;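 also: 0% = DMSO wells with peroxide and 100% = DMSO wells without peroxide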
PfGluPho inh: PfG6PD (Plasmodium falciparum) enzyme inhibition. PfGluPho enzyme, NADPH resazurin-diaphorase fluorescence. inhibition, % at 20 µM. actives 0.78% (n = 350,000). AID 504690;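 active = inhibition reaching at least a set limit at 20 µM in the primary screen, cut at about 59% in these data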;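 also: 0% = DMSO wells with substrate and 100% = DMSO wells lacking glucose-6-phosphate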
* = called active by the depositor.

How did O=C1c2ccccc2C(=O)N1CCCCON1C(=O)c2ccccc2C1=O do in these assays?
CRFBP-R2 agonist: -9; aDG glyco act: 0; CRFR2-BP antag: -12; FAS-TE inh: 2; Cardio protect: 2; PfGluPho inh: 1

How did N#CCCN(C(=O)COC(=O)CCc1nc2ccccc2c(=O)[nH]1)c1ccc(F)cc1 do in these assays?
CRFBP-R2 agonist: 0; aDG glyco act: 0; CRFR2-BP antag: 7; FAS-TE inh: -8; Cardio protect: 54*; PfGluPho inh: -14

How did O=C1/C(=C\c2cc([N+](=O)[O-])ccc2O)SC(=S)N1Cc1ccc(Cl)cc1 do in these assays?
CRFBP-R2 agonist: 140*; aDG glyco act: 0; CRFR2-BP antag: -85; FAS-TE inh: -39; Cardio protect: -20; PfGluPho inh: 7

How did COC(=O)/C(C#N)=C(/Nc1ccc(F)c(Cl)c1)C(F)(F)F do in these assays?
CRFBP-R2 agonist: 0; aDG glyco act: 0; CRFR2-BP antag: 25; FAS-TE inh: -2; Cardio protect: -3; PfGluPho inh: 10

Results for Cc1nnc(SCC(=O)N(C)Cc2ccccc2)[nH]c1=O ?
CRFBP-R2 agonist: 0; aDG glyco act: 0; CRFR2-BP antag: 88*; FAS-TE inh: -11; Cardio protect: 3; PfGluPho inh: -10

What do the screens show for `COc1cccc(OC)c1C(=O)Nc1cc(C)nn1-c1nc2ccccc2[nH]1`?
CRFBP-R2 agonist: -1; aDG glyco act: 0; CRFR2-BP antag: 9; FAS-TE inh: 33; Cardio protect: 77*; PfGluPho inh: 7

How did COc1ccc(COc2cc(-c3cccc(OC)c3)nc3ccc(NC(=O)c4cccnc4)cc23)cc1 do in these assays?
CRFBP-R2 agonist: 3; aDG glyco act: -1; CRFR2-BP antag: -5; FAS-TE inh: 33; Cardio protect: 91*; PfGluPho inh: 23

Results for CCCCn1c(N)c(S(=O)(=O)c2ccc(C)cc2)c2nc3ccccc3nc21 ?
CRFBP-R2 agonist: 2; aDG glyco act: 0; CRFR2-BP antag: -14; FAS-TE inh: 20; Cardio protect: -4; PfGluPho inh: 6

Results for Cc1ccc(CNC(=O)CN(c2ccc(C)cc2)S(=O)(=O)c2c(C)nn(C)c2C)cc1 ?
CRFBP-R2 agonist: -1; aDG glyco act: 1; CRFR2-BP antag: 83*; FAS-TE inh: -1; Cardio protect: -4; PfGluPho inh: 6

Results for Cc1nn(Cc2ccc(Cl)cc2)c(=O)n1N(C)c1ncc(C(F)(F)F)cc1Cl ?
CRFBP-R2 agonist: 2; aDG glyco act: 0; CRFR2-BP antag: -8; FAS-TE inh: 49; Cardio protect: -2; PfGluPho inh: 7

Results for NC(=O)c1ccc(NC(=O)COC(=O)c2c3c(nc4ccccc24)/C(=C\c2cccs2)CCC3)cc1 ?
CRFBP-R2 agonist: 1; aDG glyco act: -1; CRFR2-BP antag: -19; FAS-TE inh: 3; Cardio protect: 54*; PfGluPho inh: 5

What do the screens show for `FC(F)(F)c1nnc2ccc(N3CCCC3)nn12`?
CRFBP-R2 agonist: 0; aDG glyco act: 0; CRFR2-BP antag: -1; FAS-TE inh: 1; Cardio protect: 52*; PfGluPho inh: -10

How did COc1cc(OC)cc(-c2noc(-c3csc([C@@H]4O[C@H](CO)[C@H](O)[C@H](O)[C@H]4O)n3)n2)c1 do in these assays?
aDG glyco act: 0; FAS-TE inh: -6; Cardio protect: 2

Results for CC(C)CN(C(=O)c1cc(Cl)nc2ccccc12)C1CCS(=O)(=O)C1 (stereo unspecified) ?
CRFBP-R2 agonist: 3; aDG glyco act: 0; CRFR2-BP antag: -9; FAS-TE inh: -5; Cardio protect: 3; PfGluPho inh: -13

What do the screens show for `Cc1ccc(NC(=O)CN2CCCC2)c2c1CC(C)(C)O2`?
CRFBP-R2 agonist: -2; aDG glyco act: 0; CRFR2-BP antag: 12; FAS-TE inh: -1; Cardio protect: 1; PfGluPho inh: 0

Results for N#C/C(=N\Nc1ccccc1Cl)C(=O)c1ccccc1 ?
CRFBP-R2 agonist: 38; aDG glyco act: 0; CRFR2-BP antag: 85*; FAS-TE inh: -5; Cardio protect: -9; PfGluPho inh: 1
